The text below walks through data of PubChem BioAssay (NCATS).

Assay [1] concerns the target Peroxisome proliferator-activated receptor gamma (Homo sapiens) (UniProt P37231). Briefly: qHTS assay for small molecule agonists of peroxisome proliferator-activated receptor gamma signaling (AID 588536; active means well fitted curve in the direction sought with a large enough effect in the signal ratio, with a control signal flat, not every such curve was filed as active; the % refers to the signal ratio;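 further: 0% = DMSO basal wells and 100% = rosiglitazone at 2 µM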). The method in brief: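 HEK293 UAS-bla reporter line, 1% charcoal/dextran FBS; titration, 16 h, 37 C; CCF4 loading 2 h RT; fluorescence 460/530 nm. Normalized to rosiglitazone 2 uM = 100%, DMSO = 0%.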

For assay [2] the target is unchanged. Description: qHTS assay for small molecule antagonists of peroxisome proliferator-activated receptor gamma signaling (AID 588537; active means well fitted inhibition curve with a large enough effect in the signal ratio, with a control signal flat, not every such curve was filed as active; the % refers to the signal ratio;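 further: reporter cells co-stimulated with 50 nM rosiglitazone agonist during compound treatment; % of control where 0% means no effect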). A digest of the protocol: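 PPARγ-UAS-bla HEK293 cells (3000/well) in 1% charcoal/dextran-stripped FBS are treated with compound, then stimulated with 50 nM rosiglitazone for 16 h at 37 °C. Read-out is CCF4 β-lactamase fluorescence after 2 h at RT. IC50 comes from Hill fits normalised to rosiglitazone and DMSO.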

A short description of assay [3]: qHTS assay for small molecule agonists of retinoid X receptor alpha signaling (AID 588544). The conditions noted are these: HEK293T RXRa-UAS-bla, beta-lactamase reporter, 18 h; 530 nm emission.
Assay [4] has as its target Retinoic acid receptor RXR-alpha (Homo sapiens) (UniProt P19793). The assay is described as above.
Assay [5] has as its target Thyroid hormone receptor beta (Homo sapiens) (UniProt P10828). Description: qHTS assay for small molecule agonists of thyroid hormone receptor beta signaling (AID 588545). The method in brief: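 Agonist activity was read as beta-lactamase CCF4 fluorescence (405 ex, 460/530 em), scaled between DMSO (0%) and 10 nM T3 (100%), then Hill-fitted for EC50 and efficacy. HEK 293 TR-UAS-bla cells in 2% charcoal/dextran FBS medium were exposed 18 h at 37 C.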

The nature of assay [6]: qHTS assay for small molecule antagonists of retinoid X receptor alpha signaling (AID 588546; active means well fitted inhibition curve with a large enough effect in the signal ratio, with a control signal flat, not every such curve was filed as active; the % refers to the signal ratio; further: potency means the concentration at half of the fitted maximal effect;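 on max response: cells stimulated with 9-cis-retinoic acid as agonist; on the % scale 0 is the no-effect control and ±100 the full control effect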). As to conditions: HEK293T RXRa-UAS-bla, beta-lactamase ratio, antagonist mode; measured here: W530 green channel, cytotoxicity proxy. A digest of the protocol: (§1)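 Beta-lactamase reporter inhibition, read as CCF4 fluorescence ratio (ex 405, em 460/530 nm) after 2 h at RT. HEK293T UAS-bla cells, 2500/well, were stimulated with 9-cis-RA at 500 or 100 nM final alongside test compound for 18 h at 37 C.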

For assay [7], the target named is Retinoic acid receptor RXR-alpha (Homo sapiens) (UniProt P19793). Described as above. As to conditions: HEK293T RXRa-UAS-bla, beta-lactamase ratio, antagonist mode. The method in brief: as §1
Assay [8] addresses Thyroid hormone receptor beta (Homo sapiens) (UniProt P10828). Description: qHTS assay for small molecule antagonists of thyroid hormone receptor beta signaling (AID 588547; active means well fitted inhibition curve with a large enough effect in the signal ratio, with a control signal flat, not every such curve was filed as active; the % refers to the signal ratio; further: potency means the concentration at half of the fitted maximal effect;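 on activity change % (negative = inhibition): cells stimulated with 0.4 nM T3 agonist during compound exposure; series mostly up to about 77 µM; on the % scale 0 is the no-effect control and ±100 the full control effect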). The conditions noted are these: TR-UAS-bla HEK293, beta-lactamase ratio, antagonist mode, 18 h. A digest of the protocol:
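TR-UAS-bla GripTite HEK293 cells in 2% charcoal/dextran FBS medium; compounds 0.59 nM to 92 uM with T3 at 0.4nM final, 18 h at 37 C. Beta-lactamase read by CCF4 fluorescence (460/530 nm); Hill fits gave IC50 and efficacy.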

Assay [9] has as its target Vitamin D3 receptor (Homo sapiens) (UniProt P11473). Description: qHTS assay for small molecule antagonists of vitamin D receptor signaling (AID 588541).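 Further: receptor activated by calcitriol during compound treatment; series mostly up to about 77 µM; on the % scale 0 is the no-effect control and ±100 the full control effect.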 The method in brief:
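VDR-UAS-bla HEK293T cells in 2% charcoal-stripped FBS were stimulated with 1-alpha,25-dihydroxyvitamin D3 (3 nM final) plus compound for 16 h at 37 C. The beta-lactamase CCF4 readout was normalized to 50 nM agonist and DMSO, and Hill fits gave IC50.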

Assay [10] has the same target. Briefly: qHTS assay for small molecule agonists of vitamin D receptor signaling (AID 588543).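 Further: 0% = DMSO basal and 100% = reference agonist control.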 A digest of the protocol: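 GeneBLAzer VDR-UAS-bla HEK293T cells in 2% charcoal-stripped FBS medium were dosed with compound titrations for 16 h at 37 °C; CCF4 β-lactamase readout (405 nm ex, 460/530 nm em). EC50 and efficacy from Hill fits, normalized to 50 nM calcitriol (100%) and DMSO (0%).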

Molecules are shown by their SMILES. Where “and” joins values, the source holds several entries; their conditions need not be identical. Equal values may be shown once. Inconclusive results are not listed. Calls of active or inactive are those of the source. Unless noted, the call rests on the fitted dose curve. Numbered stars: 1 amine (or outer) side, 2 acyl side, 3 side chain; on linkers, the order of the positions; unused ones are H or OH. Bridge positions count the residues as written; N and C are the ends. Square brackets hold non-standard residues; d marks the D form. Peptide text beside a SMILES is read from it. I, II: the chains in the order shown. Actinocin(9to1) = Cc1c2oc3c(C)ccc(C(=O)[*:1])c3nc-2c(C(=O)[*:2])c(N)c1=O; NMeV = CN[C@H](C(=O)O)C(C)C; Sar = CNCC(=O)O

Peroxisome proliferator-activated receptor gamma (Homo sapiens), sequence (P37231 whole entry, looked up): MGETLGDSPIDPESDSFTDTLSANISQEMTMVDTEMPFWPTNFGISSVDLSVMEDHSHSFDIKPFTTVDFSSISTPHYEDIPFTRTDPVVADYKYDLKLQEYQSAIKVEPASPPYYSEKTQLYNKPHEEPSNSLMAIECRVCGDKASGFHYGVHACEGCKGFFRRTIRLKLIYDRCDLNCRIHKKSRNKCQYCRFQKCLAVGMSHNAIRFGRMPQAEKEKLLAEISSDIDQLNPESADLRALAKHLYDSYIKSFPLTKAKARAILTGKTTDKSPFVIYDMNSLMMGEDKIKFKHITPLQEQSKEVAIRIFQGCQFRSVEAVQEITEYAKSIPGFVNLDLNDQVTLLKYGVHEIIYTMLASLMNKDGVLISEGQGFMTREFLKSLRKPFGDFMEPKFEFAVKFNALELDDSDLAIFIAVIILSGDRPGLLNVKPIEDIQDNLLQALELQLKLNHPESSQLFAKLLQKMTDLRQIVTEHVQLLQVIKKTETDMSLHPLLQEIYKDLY
Thyroid hormone receptor beta (Homo sapiens), sequence (P10828 whole entry, looked up): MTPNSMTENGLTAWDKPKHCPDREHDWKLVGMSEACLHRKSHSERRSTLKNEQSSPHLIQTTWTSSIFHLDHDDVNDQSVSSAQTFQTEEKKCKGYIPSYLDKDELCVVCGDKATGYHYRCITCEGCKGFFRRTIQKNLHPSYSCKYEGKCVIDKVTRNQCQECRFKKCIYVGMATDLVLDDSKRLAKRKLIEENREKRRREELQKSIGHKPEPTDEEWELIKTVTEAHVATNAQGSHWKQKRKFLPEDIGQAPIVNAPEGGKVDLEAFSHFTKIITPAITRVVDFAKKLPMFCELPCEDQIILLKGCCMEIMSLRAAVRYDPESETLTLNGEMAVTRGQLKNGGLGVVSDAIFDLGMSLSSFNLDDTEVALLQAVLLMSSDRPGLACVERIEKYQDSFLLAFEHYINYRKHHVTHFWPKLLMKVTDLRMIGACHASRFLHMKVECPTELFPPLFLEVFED
Retinoic acid receptor RXR-alpha (Homo sapiens), sequence (P19793 whole entry, looked up): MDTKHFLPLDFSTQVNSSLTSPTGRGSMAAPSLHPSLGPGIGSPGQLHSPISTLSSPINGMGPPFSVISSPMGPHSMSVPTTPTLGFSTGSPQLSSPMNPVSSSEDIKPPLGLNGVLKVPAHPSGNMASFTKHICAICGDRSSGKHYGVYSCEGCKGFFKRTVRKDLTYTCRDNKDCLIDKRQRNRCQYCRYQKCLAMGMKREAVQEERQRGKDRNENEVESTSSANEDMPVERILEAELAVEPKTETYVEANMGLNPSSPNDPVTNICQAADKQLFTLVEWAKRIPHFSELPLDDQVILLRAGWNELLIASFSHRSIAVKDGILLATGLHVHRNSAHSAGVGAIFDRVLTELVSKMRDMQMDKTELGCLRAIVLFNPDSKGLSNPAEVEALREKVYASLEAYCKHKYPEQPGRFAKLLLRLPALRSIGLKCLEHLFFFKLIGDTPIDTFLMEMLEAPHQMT

With `CN(C)/N=N/c1nc[nH]c1C(N)=O`, the compound was called inactive in assay [1], in assay [4] and in [5]. For the same compound, the Potency result in [2] is “inactive”. Further, the max response in [3] was 27.5%; in assay [6], -0.507%; in assay [7] it was 17.7% (inactive). Besides, the activity change % (negative = inhibition) in [8] was -19.3% (inactive).

In the case of `Oc1ccc(O)cc1`, in assay [5], the compound was classed as inactive.

Turning to `CC(=O)Oc1ccc(C(c2ccc(OC(C)=O)cc2)c2ccccn2)cc1`, the result in [1] and in assay [10] was inactive. The Potency result in [9] is “inactive”. The activity change % (negative = inhibition) in assay [8] is 5.36% (inactive).

As to `Oc1c(I)cc(Cl)c2cccnc12`, the result in assay [10] and in [5] was inactive. Further, the activity change % (negative = inhibition) in [8] is -33.1% (inactive).

As to `COc1cccc2c1C(=O)c1c(O)c3c(c(O)c1C2=O)C[C@@](O)(C(=O)CO)C[C@@H]3O[C@H]1C[C@H](N)[C@H](O)[C@H](C)O1`, the call in assay [10] and in assay [5] was inactive. Also, the max response in [6] was -19.8%. In addition, the Potency was 2 µM (active) in [7]; 5.62 µM (active) and 4.47 µM (active) in assay [8].

For the compound `Oc1ccc(Cl)cc1Sc1cc(Cl)ccc1O`, the compound was classed as inactive in assay [1] and in assay [10]. Moreover, the Potency result in assay [9] was “inactive”.

In the case of `Nc1ccc(C(=O)O)cc1`, the compound was classed as inactive in [1], in assay [4] and in assay [5]. Further, the Potency result in assay [2] is “inactive”. Besides, the max response is 0.621% in assay [3], 14.8% in assay [6] and -5.07% (inactive) in assay [7]. Further, the activity change % (negative = inhibition) in [8] is 15.2% (inactive).

For `C[C@H]1C[C@H]2[C@@H]3CCC4=CC(=O)C=C[C@]4(C)[C@@]3(Cl)[C@@H](O)C[C@]2(C)[C@@]1(O)C(=O)CO`, the outcome in assay [1], in [10] and in assay [5] was inactive. Further, the Potency entry in assay [2] and in [9] was “inactive” throughout. Also, the max response in assay [6] was 10.8%; in assay [7], -25.7% (inactive). Besides, the activity change % (negative = inhibition) in assay [8] was 1.92% (inactive).

As for `COC1=CC(=O)C[C@@H](C)[C@]12Oc1c(Cl)c(OC)cc(OC)c1C2=O`, the compound was classed as inactive in [10] and in assay [5]. Also, the activity change % (negative = inhibition) in assay [8] was -47.5% (inactive).

For `Cc1cc(=O)n(-c2ccccc2)n1C`, the compound was classed as inactive in assay [1], in assay [10] and in assay [4]. Further, the Potency result in assay [2] and in assay [9] was “inactive” each time. For the same compound, the max response is -30.7% in [3], -18.2% in assay [6] and 0.0131% (inactive) in assay [7]. Moreover, the activity change % (negative = inhibition) in assay [8] was 5.56% (inactive).

For `Cc1c2oc3c(C)ccc(C(=O)N[C@@H]4C(=O)N[C@H](C(C)C)C(=O)N5CCC[C@H]5C(=O)N(C)CC(=O)N(C)[C@@H](C(C)C)C(=O)O[C@@H]4C)c3nc-2c(C(=O)N[C@@H]2C(=O)N[C@H](C(C)C)C(=O)N3CCC[C@H]3C(=O)N(C)CC(=O)N(C)[C@@H](C(C)C)C(=O)O[C@@H]2C)c(N)c1=O` (I: T[dV]P[Sar][NMeV] / II: T[dV]P[Sar][NMeV]; ester I:1-I:C, II:1-II:C; linker I:N-II:N via Actinocin(9to1)), the outcome in assay [10] and in assay [5] was inactive. The max response in assay [6] is -13.6% and -1.23%. For the same compound, the Potency in assay [7] was 31.6 nM (active) and 14.1 nM (active); in assay [8] it was 50.1 nM (active).

As for `NC(=NCCCCCCN=C(N)/N=C(\N)Nc1ccc(Cl)cc1)/N=C(\N)Nc1ccc(Cl)cc1`, the Potency result in [2] was “inactive”. Besides, the compound was classed as inactive in assay [5]. Moreover, the max response in assay [6] was determined as 21.2%. For the same compound, the Potency in assay [7] was 39.8 µM (active).

In the case of `O=C(O)CCCCC(=O)O`, the outcome in [1], in assay [10] and in assay [4] was inactive. Besides, the Potency entry in [2] and in assay [9] was “inactive” each time. The max response in assay [3] is -28.1%. Besides, in assay [8], the activity change % (negative = inhibition) was 0.209% (inactive).

Consider `CC(O)C(=O)O` (stereo not drawn), for which, in assay [9], the Potency result is “inactive”. Moreover, the compound was classed as inactive in assay [10], in assay [4] and in assay [5]. The max response in assay [3] was -16.3%; in [6], 7.59%; in assay [7], 2.3% (inactive). For the same compound, the activity change % (negative = inhibition) in assay [8] was -8.09% (inactive).

In the case of `CC(C)(C)CC(C)(C)c1ccc(OCCOCC[N+](C)(C)Cc2ccccc2)cc1`, the compound was classed as inactive in [1] and in [10].
